In PubChem BioAssay (NCI):
Compounds without any hit were thinned out: in the full panel of roughly 83,000, 20% have a hit.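 Step 1: grow cells in 96-well plates. Step 2: add test compound at a single concentration. Step 3: incubate 48 h. Step 4: record percent growth.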 Active and inactive are the calls of the source. Rule for the calls: active = growth percent below 10; inactive = the rest.

The molecules below were run on MDA-MB-468 breast (assay: NCI-60 one-dose screen, 48 h (100 = growth as untreated, 0 = no growth, -100 = all killed)). Details: 10 µM unless noted.
For COc1ccc(COc2ccc(/C=C3/C(=O)Nc4cc(Cl)ccc43)cc2)cc1, the growth was 93.4% (inactive).
In the case of CCc1ccc(OC(=O)CCl)cc1, the growth is reported as 116% (inactive).
O=C1C2C(c3cccs3)C=C(c3ccc(Cl)cc3)N2C(=S)N1c1ccccc1 (stereo not given) was tested, and the growth was 79.7% (inactive).
With O=C(CCN1CCCC1)Nc1ccc2c(Nc3ccc(Br)cc3)c3ccccc3nc2c1 the growth was 39.5% (inactive).
In the case of C#CCNC(=O)[C@]1(C)CC[C@]2(C)CC[C@@H]3C(=CC[C@H]4[C@@]3(C)CC[C@H]3C(C)(C)C(=O)CC[C@]43C)[C@@H]2C1, the growth is reported as 104% (inactive).
